Holding throughout (parameters): scale not given: direction of the effect not stated beside the values
Experiment [1] concerns the target Protein translocase subunit SecA (Escherichia coli (strain K12)) (UniProt P10408). Description: Assay to Identify E. coli SecA ATPase Inhibitors. To be noted: 30 µM. The class given is functional.
In experiment [2] the target is T1, Ubiquitin-activating enzyme e1, putative (Leishmania donovani (strain BPK282A1)) (UniProt E9BSI1).
T1 sequence (whole entry): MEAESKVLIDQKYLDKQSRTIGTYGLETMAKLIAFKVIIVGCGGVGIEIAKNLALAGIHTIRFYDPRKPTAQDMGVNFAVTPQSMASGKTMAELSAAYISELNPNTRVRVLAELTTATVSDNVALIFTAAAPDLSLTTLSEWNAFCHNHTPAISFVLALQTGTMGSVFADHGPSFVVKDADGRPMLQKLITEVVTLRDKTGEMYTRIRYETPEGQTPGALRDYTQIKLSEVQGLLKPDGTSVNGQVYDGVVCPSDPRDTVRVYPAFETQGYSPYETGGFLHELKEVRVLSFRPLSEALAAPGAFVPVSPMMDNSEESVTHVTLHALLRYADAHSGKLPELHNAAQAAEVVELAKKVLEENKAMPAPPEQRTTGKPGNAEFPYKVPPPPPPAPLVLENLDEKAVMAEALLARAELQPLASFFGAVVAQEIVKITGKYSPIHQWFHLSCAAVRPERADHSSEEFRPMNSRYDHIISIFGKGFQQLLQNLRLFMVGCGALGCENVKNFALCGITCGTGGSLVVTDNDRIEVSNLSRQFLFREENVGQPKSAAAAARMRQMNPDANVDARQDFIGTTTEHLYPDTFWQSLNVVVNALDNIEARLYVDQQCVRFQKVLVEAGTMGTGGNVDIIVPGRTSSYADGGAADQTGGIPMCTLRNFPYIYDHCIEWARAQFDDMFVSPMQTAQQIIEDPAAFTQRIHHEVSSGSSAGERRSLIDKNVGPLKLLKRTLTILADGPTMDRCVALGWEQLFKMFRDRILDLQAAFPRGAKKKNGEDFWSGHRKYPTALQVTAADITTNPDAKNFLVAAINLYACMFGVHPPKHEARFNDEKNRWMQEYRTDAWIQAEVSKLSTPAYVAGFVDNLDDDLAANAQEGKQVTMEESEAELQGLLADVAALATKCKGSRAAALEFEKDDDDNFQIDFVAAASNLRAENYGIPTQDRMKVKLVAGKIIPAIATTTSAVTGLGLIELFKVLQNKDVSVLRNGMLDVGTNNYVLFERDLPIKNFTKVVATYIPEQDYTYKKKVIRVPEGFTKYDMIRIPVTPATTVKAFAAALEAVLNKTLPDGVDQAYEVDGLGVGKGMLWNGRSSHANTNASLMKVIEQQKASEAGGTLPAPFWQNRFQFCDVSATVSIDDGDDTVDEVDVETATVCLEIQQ
Description: Leishmania donovani Ubiquitin Activating Enzyme (LdE1). The class given is functional. To be noted: 30 µM.

For experiment [3], the target named is Sialic acid-binding Ig-like lectin 9 (Homo sapiens) (UniProt Q9Y336). Briefly: Hs-Siglec9 ALPHAscreen SOP 20170721. To be noted: 10 µM.
A further experiment relates to Trypanosoma cruzi. Description: Trypanosoma cruzi phosphomannomutase and mannose-1-phosphate guanylyltransferase assay. To be noted: 10 µM. In kind it is functional.
Experiment [4] deals with T2, Arginase-2, mitochondrial (Homo sapiens) (UniProt P78540).
T2 sequence (whole entry): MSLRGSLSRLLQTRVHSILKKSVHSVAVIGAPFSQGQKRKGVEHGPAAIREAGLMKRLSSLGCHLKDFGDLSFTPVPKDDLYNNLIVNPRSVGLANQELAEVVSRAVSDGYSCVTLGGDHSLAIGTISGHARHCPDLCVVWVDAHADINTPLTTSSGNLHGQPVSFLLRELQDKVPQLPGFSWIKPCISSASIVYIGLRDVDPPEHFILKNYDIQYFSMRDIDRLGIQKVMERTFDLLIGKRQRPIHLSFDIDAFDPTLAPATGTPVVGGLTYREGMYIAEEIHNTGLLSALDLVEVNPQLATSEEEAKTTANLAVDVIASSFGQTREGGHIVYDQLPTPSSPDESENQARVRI
Description: in vitro enzyme assay to detect the production of urea directly proportional to the activity of Arginase II. Further: in the data most compounds retested in dose-response had high values. To be noted: 33.3 µM. The class given is functional.

Experiment [5] has as its target T3, Proteasome subunit beta (Trypanosoma cruzi) (UniProt O96673).
T3 sequence (whole entry): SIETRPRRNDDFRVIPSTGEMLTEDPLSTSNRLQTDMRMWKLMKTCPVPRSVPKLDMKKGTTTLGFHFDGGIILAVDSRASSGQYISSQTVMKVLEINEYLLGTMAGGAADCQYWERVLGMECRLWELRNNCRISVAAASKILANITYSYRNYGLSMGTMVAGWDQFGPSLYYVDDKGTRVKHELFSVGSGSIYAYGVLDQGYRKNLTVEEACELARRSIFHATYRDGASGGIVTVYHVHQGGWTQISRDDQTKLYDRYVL
Description: Trypanosoma cruzi proteasome chymotrypsin-like activity (TcProtChymo) assay. Further: in the data most compounds retested in dose-response had high values. In kind it is functional. To be noted: 9.37 µM.

Another experiment is filed under the species Homo sapiens. Description: To identify inhibition of the IFN signalling (Jak-Stat) pathway via expression of an eGFP reporter gene under the control of an IFN-stimulated response element (ISRE) containing MxA promoter. In kind it is functional. To be noted: 30 µM. On the technique in general: In a reporter assay the amount or activity of a reporter protein is the signal.

Experiment [6] concerns the target T4, Tyrosyl-tRNA synthetase, putative (Trypanosoma cruzi (strain CL Brener)) (UniProt Q4DSP6).
T4 sequence (whole entry): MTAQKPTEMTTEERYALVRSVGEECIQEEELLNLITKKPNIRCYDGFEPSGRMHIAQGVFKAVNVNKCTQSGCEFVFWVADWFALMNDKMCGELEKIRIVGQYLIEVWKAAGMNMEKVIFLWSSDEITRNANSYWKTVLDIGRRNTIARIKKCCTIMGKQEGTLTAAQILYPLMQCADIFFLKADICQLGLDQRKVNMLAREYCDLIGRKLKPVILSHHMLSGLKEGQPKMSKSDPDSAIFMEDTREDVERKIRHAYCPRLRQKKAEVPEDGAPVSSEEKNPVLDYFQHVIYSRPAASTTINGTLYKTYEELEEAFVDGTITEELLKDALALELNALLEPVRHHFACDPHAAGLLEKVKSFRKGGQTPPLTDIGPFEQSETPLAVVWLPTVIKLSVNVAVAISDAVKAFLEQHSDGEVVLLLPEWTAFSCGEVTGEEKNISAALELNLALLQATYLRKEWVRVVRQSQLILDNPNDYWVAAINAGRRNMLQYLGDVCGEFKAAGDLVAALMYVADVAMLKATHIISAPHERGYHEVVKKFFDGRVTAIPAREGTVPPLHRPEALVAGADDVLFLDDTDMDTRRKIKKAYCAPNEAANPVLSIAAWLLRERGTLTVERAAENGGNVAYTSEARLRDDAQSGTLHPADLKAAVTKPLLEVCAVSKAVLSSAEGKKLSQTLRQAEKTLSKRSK
Briefly: Trypanosoma cruzi tyrosyl tRNA synthetase (TcYRS) _High Tyrosine SOP. Further: in the data most compounds retested in dose-response had high values. In kind it is functional. To be noted: 30 µM.

The target of experiment [7] is T4, Tyrosyl-tRNA synthetase, putative (Trypanosoma cruzi (strain CL Brener)). Description: Trypanosoma cruzi tyrosyl tRNA synthetase (TcYRS) SOP. The class given is functional. To be noted: 30 µM.
Experiment [8] concerns the target Chromo domain-containing protein 1 (Saccharomyces cerevisiae (strain ATCC 204508 / S288c) (Baker's yeast)) (UniProt P32657). Description: ScCHD-1 Enzyme Inhibition Assay. Further: in the data most compounds retested in dose-response had high values. The class given is functional. To be noted: 30 µM.

Molecules are shown by their SMILES. For some assays here: Results with a measured potency or affinity are listed apart.

Sialic acid-binding Ig-like lectin 9 (Homo sapiens), sequence (Q9Y336 whole entry): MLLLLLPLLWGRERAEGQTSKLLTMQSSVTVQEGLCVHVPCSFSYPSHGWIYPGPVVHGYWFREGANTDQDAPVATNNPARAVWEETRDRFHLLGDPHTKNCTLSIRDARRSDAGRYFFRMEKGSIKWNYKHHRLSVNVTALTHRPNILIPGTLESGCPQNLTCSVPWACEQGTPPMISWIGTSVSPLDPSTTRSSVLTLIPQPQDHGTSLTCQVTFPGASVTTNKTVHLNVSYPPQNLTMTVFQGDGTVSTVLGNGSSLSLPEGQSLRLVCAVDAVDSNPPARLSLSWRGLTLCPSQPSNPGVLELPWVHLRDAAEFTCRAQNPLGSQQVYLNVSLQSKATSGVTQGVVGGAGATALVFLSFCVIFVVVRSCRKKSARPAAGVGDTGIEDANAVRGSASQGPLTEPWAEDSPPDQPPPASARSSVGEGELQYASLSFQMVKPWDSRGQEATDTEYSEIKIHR
Chromo domain-containing protein 1 (Saccharomyces cerevisiae (strain ATCC 204508 / S288c) (Baker's yeast)), sequence (P32657 whole entry, the tested form may be a part): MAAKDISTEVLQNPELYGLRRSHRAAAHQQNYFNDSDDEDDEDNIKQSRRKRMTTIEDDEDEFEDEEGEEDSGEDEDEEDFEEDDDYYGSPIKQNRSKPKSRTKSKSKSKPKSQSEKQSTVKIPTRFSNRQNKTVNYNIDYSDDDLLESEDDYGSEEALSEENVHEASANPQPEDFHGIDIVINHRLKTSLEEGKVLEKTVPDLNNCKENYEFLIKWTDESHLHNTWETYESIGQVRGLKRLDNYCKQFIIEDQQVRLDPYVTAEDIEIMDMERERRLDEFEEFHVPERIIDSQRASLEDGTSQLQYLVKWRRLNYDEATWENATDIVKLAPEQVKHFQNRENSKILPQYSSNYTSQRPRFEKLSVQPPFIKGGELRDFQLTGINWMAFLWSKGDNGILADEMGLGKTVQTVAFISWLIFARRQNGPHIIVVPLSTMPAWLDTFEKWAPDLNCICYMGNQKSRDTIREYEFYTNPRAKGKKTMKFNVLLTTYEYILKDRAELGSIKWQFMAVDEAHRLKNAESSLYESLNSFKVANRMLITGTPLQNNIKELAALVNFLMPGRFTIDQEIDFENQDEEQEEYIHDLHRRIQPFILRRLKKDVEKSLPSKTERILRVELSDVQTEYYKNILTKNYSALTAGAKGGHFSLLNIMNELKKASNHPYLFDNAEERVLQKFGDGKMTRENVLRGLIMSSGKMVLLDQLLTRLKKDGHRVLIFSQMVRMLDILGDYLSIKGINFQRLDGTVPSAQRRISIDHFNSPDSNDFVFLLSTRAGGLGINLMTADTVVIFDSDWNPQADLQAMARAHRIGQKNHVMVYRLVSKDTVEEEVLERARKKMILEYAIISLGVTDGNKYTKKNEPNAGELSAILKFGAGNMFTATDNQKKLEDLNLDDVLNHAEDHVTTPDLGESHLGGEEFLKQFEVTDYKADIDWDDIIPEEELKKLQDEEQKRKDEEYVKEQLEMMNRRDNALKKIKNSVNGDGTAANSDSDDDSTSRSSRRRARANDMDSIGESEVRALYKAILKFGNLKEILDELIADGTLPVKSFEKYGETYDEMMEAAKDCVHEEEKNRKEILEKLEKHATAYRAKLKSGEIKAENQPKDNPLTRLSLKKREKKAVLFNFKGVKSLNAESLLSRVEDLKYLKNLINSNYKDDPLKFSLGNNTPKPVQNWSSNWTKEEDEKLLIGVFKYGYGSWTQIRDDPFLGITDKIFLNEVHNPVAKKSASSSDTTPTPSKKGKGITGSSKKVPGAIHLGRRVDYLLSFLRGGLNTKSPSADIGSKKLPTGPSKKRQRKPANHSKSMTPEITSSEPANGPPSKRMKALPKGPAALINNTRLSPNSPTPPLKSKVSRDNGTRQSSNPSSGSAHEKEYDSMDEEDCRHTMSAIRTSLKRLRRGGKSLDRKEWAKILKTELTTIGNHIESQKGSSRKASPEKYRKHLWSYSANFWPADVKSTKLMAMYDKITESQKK
Protein translocase subunit SecA (Escherichia coli (strain K12)), sequence (P10408 whole entry): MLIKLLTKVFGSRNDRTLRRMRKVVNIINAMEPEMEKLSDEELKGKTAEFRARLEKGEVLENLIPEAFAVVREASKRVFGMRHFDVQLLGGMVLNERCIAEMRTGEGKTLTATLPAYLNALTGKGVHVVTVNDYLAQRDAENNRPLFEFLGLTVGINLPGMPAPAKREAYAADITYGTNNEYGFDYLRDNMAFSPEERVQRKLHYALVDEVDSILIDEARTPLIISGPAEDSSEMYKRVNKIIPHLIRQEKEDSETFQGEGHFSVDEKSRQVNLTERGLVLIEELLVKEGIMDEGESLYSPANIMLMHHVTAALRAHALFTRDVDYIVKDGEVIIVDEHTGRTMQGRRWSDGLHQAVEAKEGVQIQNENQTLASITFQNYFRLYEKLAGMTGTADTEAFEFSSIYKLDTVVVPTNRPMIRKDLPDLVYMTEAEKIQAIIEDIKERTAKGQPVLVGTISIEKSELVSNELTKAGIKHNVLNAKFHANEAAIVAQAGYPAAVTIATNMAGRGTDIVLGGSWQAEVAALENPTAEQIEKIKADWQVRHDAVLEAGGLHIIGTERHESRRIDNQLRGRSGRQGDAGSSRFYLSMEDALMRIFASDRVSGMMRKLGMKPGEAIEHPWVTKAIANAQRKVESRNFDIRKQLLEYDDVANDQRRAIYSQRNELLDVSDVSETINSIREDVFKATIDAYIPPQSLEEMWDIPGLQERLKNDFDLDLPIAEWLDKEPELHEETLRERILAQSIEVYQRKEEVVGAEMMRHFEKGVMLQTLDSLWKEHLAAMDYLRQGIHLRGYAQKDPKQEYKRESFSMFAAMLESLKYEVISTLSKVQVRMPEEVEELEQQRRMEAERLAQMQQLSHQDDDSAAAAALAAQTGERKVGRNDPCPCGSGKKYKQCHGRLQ

In the case of `O=C(COCc1ccccc1)N1CCC(OCc2cccnc2)CC1`, the Percent Effect in experiment [1] is -7.79%; in experiment [2], 2.7%; in experiment [3], 2.89%; in the experiment with Trypanosoma cruzi it was -4.95%; in experiment [4] it was -0.35%; in experiment [5], 9.42%. The Percent Effect was 35.8% in the experiment listed under Homo sapiens, 5.85% in experiment [6], 12.2% in experiment [7] and -2.8% in [8].

As to `O=C1NC2(CCN(Cc3nccs3)CC2)CC1c1ccncc1` (stereo not given), the Percent Effect in [1] was -7.46%; in experiment [2], 9.09%; in experiment [3], 9.45%; with Trypanosoma cruzi, 6.13%; in experiment [4], -6.07%; in experiment [5], 6.8%. Further, the Percent Effect in the experiment filed under Homo sapiens was -18.5%; in experiment [6], 3.68%; in experiment [7], 10.3%; in experiment [8] it was 0.471%.

For `COc1ccccc1OCC(=O)NS(=O)(=O)c1ccc(Br)s1`, the Percent Effect is -3.35% in experiment [1]; 5.2% in [2]; 18.6% in experiment [3]; -2.61% in the experiment on Trypanosoma cruzi; 2.66% in [4]; 6.14% in [5]. For the same molecule, the Percent Effect in the experiment listed under Homo sapiens was 1.82%; in experiment [6], -1.96%; in experiment [7], 7.06%; in experiment [8], -3.46%.

As for `CCOC(=O)N1CCN(C(=O)c2ccc3ccn(C)c3c2)CC1`, the Percent Effect in experiment [1] is -3.31%; in experiment [2], 0%; in experiment [3] it was 29%; in the experiment with Trypanosoma cruzi it was 7.47%; in experiment [4] it was -8.74%; in [5], 11.6%. The Percent Effect in the experiment listed under Homo sapiens was 9.78%; in experiment [6], 4.79%; in [7], 7.32%; in experiment [8] it was 5.11%.

`CN(C)c1ccc(C(=O)NCC2(c3ccccc3)CCOCC2)cc1`: the Percent Effect in [1] was -0.155%; in experiment [2], 22.7%; in experiment [3], -5.97%; in the experiment on Trypanosoma cruzi, 1.38%; in experiment [4] it was -2.21%; in experiment [5] it was 15.4%. Further, the Percent Effect in the experiment listed under Homo sapiens was 9.64%; in experiment [6], 0%; in experiment [7] it was 15%; in experiment [8], -24.2%.

Take `Cc1ccc(S(=O)(=O)N2CCOc3ccccc32)cc1C(N)=O`: the Percent Effect was -0.964% in [1]; 10.3% in experiment [2]; -14.2% in experiment [3]; -4.79% in the experiment with Trypanosoma cruzi; -2.87% in experiment [4]; 10.5% in [5]. For the same molecule, the Percent Effect in the experiment listed under Homo sapiens was 34.9%; in experiment [6] it was 0.478%; in [7] it was 8.43%; in experiment [8] it was 17.3%.

Take `CCCc1cc(C(=O)N2CCCC2c2cccnc2)[nH]n1` (stereo not given): the Percent Effect is -2.28% in experiment [1]; 13.5% in [2]; 7.33% in experiment [3]; 2.81% with Trypanosoma cruzi; 4.54% in experiment [4]; 17.1% in experiment [5]. The Percent Effect in the experiment filed under Homo sapiens was 10.1%; in [6] it was 4.79%; in experiment [7] it was 14.6%; in experiment [8], -3.7%.

For `Cc1ccc(Cl)cc1N1CCC(CNC(=O)CCn2ccnn2)C1` (stereo not given), the Percent Effect in [1] is -2.11%; in experiment [2] it was 12.8%; in [3], -5.81%; in the experiment on Trypanosoma cruzi, -2.35%; in [4], 8.61%; in [5] it was 15.8%. Also, the Percent Effect in the experiment filed under Homo sapiens was 24.6%; in experiment [6], 5.26%; in experiment [7], 18.1%; in experiment [8], 0.402%.

`O=C1CC(c2cccc(O)c2)c2sc(C(=O)O)c(-c3ccccc3)c2N1` (stereo not given): the Percent Effect is 7.88% in experiment [1]; -10.8% in experiment [2]; -0.96% in experiment [3]; -8.24% in the experiment with Trypanosoma cruzi; -10.1% in experiment [4]; 13% in [5]. Moreover, the Percent Effect in the experiment filed under Homo sapiens is 31.3%; in experiment [6], -9.04%; in experiment [7] it was -2.44%; in [8], -0.195%.

Regarding `COC(=O)Cn1c(=O)nc2n1C(=O)N(c1ccc(Cl)cc1)C2`, the Percent Effect in experiment [1] is -4.67%; in [2], 2.7%; in experiment [3] it was 8.46%; in the experiment with Trypanosoma cruzi, -8.83%; in experiment [4], -2.45%; in experiment [5], 10.4%. Moreover, the Percent Effect in the experiment filed under Homo sapiens is -2.27%; in [6], 0.532%; in experiment [7] it was 2.44%; in experiment [8] it was -2.66%.

Consider `Cc1ccc2oc(C(=O)N3CCCC(n4nc(C)cc4C)C3)cc2n1` (stereo not given), for which the Percent Effect is -4.01% in experiment [1]; 10.3% in experiment [2]; 6.58% in experiment [3]; 0.845% with Trypanosoma cruzi; 1.23% in [4]; 4.01% in [5]. In addition, the Percent Effect in the experiment filed under Homo sapiens was -2.91%; in experiment [6] it was 4.31%; in experiment [7], 13.2%; in [8], 3.09%.

Values taken from ChEMBL document CHEMBL3988442, “University of Dundee, Small-Polar-MMV Screening Library” (2021).
